Test in all cases: NCI-60 one-dose screen, 48 h (100 = growth as untreated, 0 = no growth, -100 = all killed)
Holding throughout (conditions): 10 µM unless noted

The subject of experiment [1] is SR leukemia.
For experiment [2], the system named is RPMI-8226 leukemia.
For experiment [3], the system named is OVCAR-8 ovarian.
The subject of experiment [4] is OVCAR-5 ovarian.
The subject of experiment [5] is OVCAR-4 ovarian.
For experiment [6], the system named is SK-OV-3 ovarian.
Experiment [7] deals with IGROV1 ovarian.
In experiment [8] the test system is OVCAR-3 ovarian.
In experiment [9] the test system is HS 578T breast.
The test system of experiment [10] is NCI/ADR-RES ovarian.

These results are taken from PubChem BioAssay (NCI).

The structures appear in SMILES notation. The panel holds about 83,000 compounds, 20% with a hit somewhere; the sample as a whole holds those more often.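 Assay: single dose, 48 h. Readout: percent growth (0 = no net growth; negative = cell death). Active: <10.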 A number with no mark means an inactive call. Calls of active or inactive are those of the source.

In the case of `O=C(CSc1nc2ccc([N+](=O)[O-])cc2[nH]1)Nc1ccc(F)cc1`, the growth in experiment [1] was 33.7%; in experiment [2], 24.1%; in [3] it was 67.3%; in [4] it was 91.8%; in experiment [5] it was 34.6%; in experiment [6], 63.1%. Further, the growth in experiment [7] is 68.4%; in experiment [8], 47.8%; in experiment [9] it was 74%; in experiment [10] it was 59%.

As to `O=C(NCCCCNC(=O)OCc1ccc2c(Cl)cc(Cl)c(O)c2n1)OCc1ccc2c(Cl)cc(Cl)c(O)c2n1`, the growth is 17% in experiment [1]; 25% in experiment [2]; 11.2% in experiment [3]; 38.6% in [4]; 38.9% in experiment [5]; 30.5% in experiment [6]. Moreover, the growth is 11.1% in experiment [7], -40.3% (active) in [8], 21.9% in experiment [9] and 3.44% (active) in experiment [10].

Consider `O=C(/C=C/c1ccc(Cl)cc1)c1cccc(Nc2nc(Nc3ccccc3)nc(Nc3ccccc3)n2)c1`, for which the growth in experiment [1] was 60.5%; in [2], -43.9% (active); in [3], 94.9%; in experiment [4], 92.9%; in experiment [5], 83.6%; in experiment [6] it was 108%. For the same compound, the growth is 13.5% in [7], 84.7% in experiment [8], 92.7% in experiment [9] and 91.9% in [10].

Take `CC(C)(C)n1cc(-c2ccnc(NCCNS(=O)(=O)c3cccc(F)c3)c2)c(-c2ccccc2)n1`: the growth in [1] is 32.6%; in experiment [2] it was 61%; in experiment [3], 87.9%; in [4] it was 105%; in [5] it was 72.7%; in [6], 102%. The growth in experiment [7] is 97.2%; in [8], 101%; in experiment [9], 92.9%; in experiment [10], 89.5%.

With `CCC(=C(c1ccc(OCCN2CCCC2)cc1)c1ccc(OCCN2CCCC2)cc1)c1ccc(Cl)cc1`, the growth in experiment [1] was -40.5% (active); in [2], -44.1% (active); in experiment [3], -7.08% (active); in experiment [4] it was 19.5%; in [5], -43.4% (active); in [6] it was 84.8%. For the same compound, the growth in experiment [7] was -20.2% (active); in experiment [8], -57.6% (active); in experiment [9], -47.4% (active); in [10], 10.5%.

Turning to `O=C(c1cc2ccccc2o1)c1nn(-c2ccccc2)/c(=N/N=Cc2cn(-c3ccccc3)nc2-c2cc3ccccc3oc2=O)s1`, the growth in [1] was 72.7%; in experiment [2] it was 90.9%; in experiment [3], 97.5%; in [4] it was 105%; in experiment [5], 93.3%; in [6], 127%. Also, the growth in [7] is 99.1%; in experiment [8], 100%; in [9] it was 99.8%; in experiment [10], 96.5%.

Turning to `CCCCCCCCn1ccc2cc(NC(=O)Cn3cc(CN4CCCCC4)nn3)ccc21`, the growth in experiment [1] was 5.39% (active); in experiment [2], -59.2% (active); in experiment [3], 42%; in [4] it was 73.7%; in experiment [5], 59.1%; in experiment [6] it was 67.5%. The growth in experiment [7] is 45.5%; in [8], 26%; in experiment [9], 41.5%; in [10] it was 72.7%.

As to `CN(C)Cc1ccc(NC(=O)c2cncc(C#Cc3cnc(N)c4ncccc34)c2)cc1F`, the growth in experiment [1] is 2.94% (active); in experiment [2], 35.6%; in experiment [3] it was -18% (active); in experiment [4], 123%; in [5], -71.3% (active); in experiment [6], 112%. In addition, the growth is 100% in [7], 87.9% in [8], 87.3% in experiment [9] and 56.9% in experiment [10].

For the compound `CN(C)CC(=O)Nc1ccc2ncnc(Nc3ccc(Oc4cccc(C(F)(F)F)c4)c(Cl)c3)c2c1`, the growth in experiment [1] was -1.46% (active); in experiment [2], 31.2%; in [3], 55.5%; in [4] it was 82.6%; in [5], 51.5%; in experiment [6] it was 19.7%. Moreover, the growth in [7] was 8.24% (active); in experiment [8], 42.5%; in experiment [9], 79.1%; in experiment [10] it was 54.3%.

Consider `O=[N+]([O-])c1ccc(-c2nc(N3CCOCC3)c3c4c(sc3n2)CCCC4)cc1`, for which the growth was 76.4% in [1]; 109% in [2]; 99.8% in [3]; 95.4% in experiment [4]; 92.2% in experiment [5]; 81.2% in experiment [6]. Further, the growth was 75.2% in experiment [7], 93.8% in [8], 90.7% in [9] and 102% in experiment [10].

Consider `CC1(C)CC2=C3C=C[C@@H]4[C@@]5(C)CCC(=O)C(C)(C)[C@@H]5CC[C@@]4(C)[C@]3(C)CC[C@@]2(C(=O)O)CC1=O`, for which the growth in [1] is 71.7%; in experiment [2], 31.8%; in [3], 89.6%; in [4], 93.2%; in [5], 64.5%; in experiment [6], 84.3%. For the same compound, the growth was 85.3% in experiment [7], 60.1% in experiment [8], 95.6% in experiment [9] and 93.5% in experiment [10].

In the case of `CCO/C=N/C1=C(C#N)C(c2ccc(OC)cc2)c2sc3c(F)cccc3c2O1` (stereo not given), the growth in experiment [1] is 25.5%; in experiment [2], 7.6% (active); in experiment [3], 36.5%; in [4], 63.8%; in experiment [5], 64.8%; in experiment [6], 49.6%. Besides, the growth in experiment [7] was 44.4%; in [8] it was 8.12% (active); in [9], 4.04% (active); in experiment [10] it was 16.9%.

Turning to `CC(=O)N(N=Nc1ccccc1)c1cccc2ccccc12`, the growth is 74.1% in experiment [1]; 102% in [2]; 84.1% in experiment [3]; 75.8% in experiment [4]; 94.5% in [5]; 82.7% in experiment [6]. Moreover, the growth in experiment [7] was 62.9%; in experiment [8] it was 125%; in [9], 101%; in experiment [10], 78.5%.
